aSyn UTR act = Activators via SNCA 5'UTR binding, MLPCN; activity score, % (tested at 7.5 µM), hits read low; alpha-synuclein 5'UTR reporter, activators screen; hit rate 7.1% among 300,000; in the data active = activity score below about -60%
* marks the source's active call; other numbers are inactive results. A selection follows.

SMILES	aSyn UTR act
O=C(Cc1ccccc1)N/N=C/c1ccc2c(c1)OCO2	-140*
COc1ccc(C2C(=O)c3ccccc3C2=O)cc1	-83*
Cc1ccc(-n2ncc3c(N4CCCC4)ncnc32)c(C)c1	-114*
Cc1nc2cc(-c3ccc(Cl)cc3)nn2c(C)c1CCC(=O)NC(C)c1ccc2c(c1)OCCO2 (centres undefined)	74
Cc1ccc(-c2cc(C(=O)NCc3ccco3)c3ccccc3n2)s1	-65*
O=C(N/N=C/c1cc([N+](=O)[O-])ccc1O)c1cc(-c2ccccc2)nc2ccccc12	81
COc1ccc(OCCCSc2ncccn2)cc1	-168*
COc1ccc(Cn2c(-c3ccco3)nc3oc4cc(OC)ccc4c(=O)c3c2=O)cc1	-92*
CC1(C)CNC(=O)c2sc(NC(=O)c3ccccc3)nc2C1	-155*
CC1CCN(C(=O)c2ccc(S(=O)(=O)Cc3ccccc3F)c([N+](=O)[O-])c2)CC1	-71*
COc1ccc(-c2nc3ccccn3c2C=O)cc1	-110*
COCCNC(=O)/C(C#N)=C/c1cc(C)n(-c2ccc(C)cc2)c1C	-133*
O=C(Nc1ccc(CN2CCCCC2)cc1)c1sc2ccccc2c1Cl	-159*
Cc1ccc(C(=O)/C=C/c2c[nH]c3ccccc23)cc1	-237*
COc1ccc(-c2cn3ccccc3n2)cc1OC	-171*
O=C(Nc1nc2ccccc2s1)C1CCN(S(=O)(=O)c2cc([N+](=O)[O-])ccc2Cl)CC1	-81*
CCSc1nnc2nc3[nH]c4c(C)cccc4c3nn12	-147*
CSc1ccccc1-c1nnc(-c2ccc(Cl)cc2Cl)o1	-109*
Cc1ccc(-n2[nH]c(=O)c(-c3ccccn3)c2C)cc1	97
COc1cc2c(cc1OC)-c1cc(NC3CCCCCCC3)nc(=O)n1CC2	70
COc1ccc(/C(C#N)=C/c2cccnc2)cc1	-71*
CC(=O)NCc1ccc(C(=O)CCl)s1	-64*
O=C(Nc1ccc2c(c1)OCCO2)c1cccc(C(=O)Nc2ccc3c(c2)OCCO3)c1	-148*
O=C(NCC1CCCO1)c1cc(-c2ccccc2F)no1 (centres undefined)	-204*
COc1ccc(N(C(=O)c2ccco2)S(=O)(=O)c2cc(OC)ccc2OC)cc1	-113*
SMILES	aSyn UTR act
COc1ccc(NC(=O)Nc2nccs2)cc1	-94*
Cc1cccc(Nc2nc(-c3ccccc3)c(C(=O)Nc3cccnc3)s2)c1	-143*
C/C(=N\NC(=O)c1ccc(F)cc1)c1ccc(NC(=O)Cc2ccccc2)cc1	-75*
O=C(Cc1ccc(Cl)cc1)Nc1ccc(Br)cn1	-66*
Cc1nn(-c2ccccc2Cl)c(Cl)c1/C=N/Nc1cccc(C(=O)O)c1	103
CCn1nnnc1SCC(=O)Nc1nc2ccccc2s1	-86*
Cc1nn2c(N)c(-c3ccccc3)cnc2c1-c1ccccc1	-131*
Cc1ccc(NCc2ccccc2O)cc1C	-116*
Cc1cc(Cl)ccc1OCC(=O)Nc1cccnc1	-108*
Cc1ccc2oc(-c3ccccc3)nc2c1	-188*
CN1CCSc2ccc(C(=O)Nc3cccc(F)c3)cc21	-134*
O=C(Cc1ccccc1[N+](=O)[O-])NCc1ccccc1Cl	-147*
COc1ccc2oc(=O)c(-c3csc(Nc4cccc(O)c4)n3)cc2c1	-76*
Cc1cc(NC(=O)c2cccc(Cl)c2)n[nH]1	-71*
Cc1nnsc1S(=O)c1ccc(Br)cc1 (centres undefined)	-148*
O=c1c(=Nc2ccccc2O)c(=O)c2ccccc12	-112*
CC(=O)Nc1cccc(NC(=O)Nc2ccc(C)c(Cl)c2)c1	-118*
Clc1cccc2sc(N3CCOCC3)nc12	-64*
NC(=O)C1=NOC(CNc2ncc(C(F)(F)F)cc2Cl)C1 (centres undefined)	-72*
Cc1ccccc1OCC(=O)OCC(=O)c1ccc(OCc2ccccc2)cc1	-112*
Cc1c(O)c(=O)ccn1Cc1ccccc1	68
COc1ccccc1NC(=S)N/N=C/c1ccc(O)cc1	-157*
COC(=O)c1sccc1-c1ccc(C(=O)Nc2cccc(Cl)c2)o1	-125*
Cc1ccc(C)c(NC(=S)NNC(=O)c2sccc2C)c1	-69*
Cc1cccc(N/N=C/c2ccccc2O)c1	-182*
SMILES	aSyn UTR act
CCOc1ccc(NC(=O)N2CCc3ccccc3C2)cc1	-92*
COC(=O)c1nn(-c2ccc3c(c2)OCO3)cc1O	-86*
CC(C)C(=O)Nc1cccc(NC(=S)NC(=O)c2ccc(Cl)cc2)c1	-120*
Cc1cc2oc(=O)c(CC(=O)NCCCN(C)C)c(C)c2c2occ(C(C)(C)C)c12	61
COC(=O)c1ccc(NC(=O)CN(c2ccc(OC)cc2)S(C)(=O)=O)cc1	-176*
N#CCCN1CCCc2cc(N=Nc3ccc(C(F)(F)F)cc3)ccc21	-191*
O=C(N/N=C/c1ccncc1)c1ccccn1	-90*
Cc1ccc(C(=O)Nc2ccccc2C(N)=O)o1	-78*
CCn1c(/C=C\c2ccccc2C)nc2ccccc2c1=O	-63*
CCCn1c(C)cc(C(=O)COc2ncnc3sccc23)c1C	-150*
